Compound activity deposited in PubChem BioAssay by The Scripps Research Institute Molecular Screening Center.
Rows were chosen to be rich in hits. Some 3.5% of all compounds tested hit in one or more screens of this group.
TEAD-YAP inh: TEAD-YAP interaction inhibition, primary screen, TEAD-YAP interaction inhibitor project, luminescence, HEK-TIYL cells; TEAD-Gal4/YAP UAS-luciferase luminescence; inhibition, % at 9.12 µM; actives 1.4% (n = 640,000); AID 1259422, 2018; in the data active = inhibition above about 32%;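 note: 0% = median of test compound wells and 100% = reference inhibitor wells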
FBW7 activator: FBW7 E3 ligase activators, primary screen, biochemical, AlphaScreen, human | F-box/WD repeat-containing protein 7 (Homo sapiens), Q969H0 | AlphaScreen FBW7–phospho-cyclin E peptide binding, activator screen | normalized activity (activation), % at 26.1 µM | actives 0.13% (n = 650,000); in the data active = normalized activity above about 1.9%;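 note: purified mutant Fbw7 with reduced substrate affinity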
MITF primary: MITF inhibitors, primary screen, biochemical, AlphaScreen, human | AlphaScreen MITF homodimerization, bead proximity signal | AID 1259374, 2018 | inhibition, % at 2.6 µM | Microphthalmia-associated transcription factor (Homo sapiens), O75030 | actives 0.91% (n = 650,000); in the data active = inhibition above about 50%;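 note: 0% = vehicle wells with protein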
GPR151 ag: activators of human GPR151, primary screen, cell-based, PathHunter beta-arrestin, luminescence; G-protein coupled receptor 151 (Homo sapiens), Q8TDV0; PathHunter beta-arrestin GPR151 cells; activation, % at 11.2 µM; actives 1% (n = 650,000); in the data active = activation above about 4.9%;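 note: 0% = median of compound wells and 100% = cells with positive control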
GPR151 confirm: GPR151 activators, triplicate retest, confirmation, cell-based, PathHunter beta-arrestin, luminescence. shares compounds with GPR151 ag. GPR151 PathHunter beta-arrestin cells, 90 min; % of EA-reagent control over plate median. activation, % at 11.2 µM. 6,700 tested, under 10 active. AID 1508609, 2020;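 active = mean percent activation across replicates above the confirmation screen cutoff of 4.91%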
GPR119 ag: GPR119 activators in beta-arrestin cells, counter-screen for GPR151 activator project, cell-based, PathHunter beta-arrestin, luminescence, triplicate; shares compounds with GPR151 ag; 90 min; 0 = compound-well median, 100 = enzyme-acceptor control; activation, % at 11.2 µM; actives 0.3% (n = 6,700); AID 1508611, 2020;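 active = mean percent activation in the counterscreen above 29.09%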;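 note: counterscreen on off-target GPR119 to flag nonselective hits from the GPR151 activator screen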
Target sequence (Q8TDV5 whole entry, looked up): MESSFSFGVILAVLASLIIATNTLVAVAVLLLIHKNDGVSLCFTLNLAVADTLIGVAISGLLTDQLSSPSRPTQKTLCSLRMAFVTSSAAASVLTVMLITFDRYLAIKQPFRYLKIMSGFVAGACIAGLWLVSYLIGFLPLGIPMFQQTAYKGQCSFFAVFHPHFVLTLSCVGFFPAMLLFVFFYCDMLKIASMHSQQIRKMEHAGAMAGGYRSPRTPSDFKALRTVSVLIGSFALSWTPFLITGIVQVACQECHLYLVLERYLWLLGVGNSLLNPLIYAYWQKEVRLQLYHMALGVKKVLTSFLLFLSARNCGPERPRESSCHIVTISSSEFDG
* hit, by the source's call; . = no result shown; ! = a repeat was not active.

SMILES	TEAD-YAP inh	FBW7 activator	MITF primary	GPR151 ag	GPR151 confirm	GPR119 ag
CC(=O)Nc1ccc(Nc2cc(C)nc(Nc3ccc4ncccc4c3)n2)cc1	26.6	0.1	9.6	0.8	.	.
NC(COP(=O)(O)O)C(=O)O (stereo not drawn)	7.7	0.1	28.4	5.5*	-0.2	4.4
COc1ccc(C)cc1S(=O)(=O)N1CCC(C(=O)Nc2cccc(C(C)=O)c2)CC1	5.5	-0.2	-6.7	6.1*	0.7	12.9
Cc1ccc(C)c(N(CC(=O)Nc2ccc(C)c(Cl)c2)S(C)(=O)=O)c1	-9.3	-0.1	-9.2	0.6	.	.
CCOC(=O)c1ccc(NC(=O)C2(c3ccc(OC)c(OC)c3)CCOCC2)cc1	-14.9	0.2	-3.2	0.1	.	.
CCOC(=O)N1CCN(c2ccc(Br)cn2)CC1	-8.5	0.2	-21.7	-0.6	.	.
COCCN(C(=O)Cc1ccc(F)cc1)C1CCN(Cc2ccncc2)CC1	1.5	0.0	7.5	6.6*	-1.3	-13.7
CC1(Cc2ccc(Br)cc2)C(=O)OC(c2ccc(Br)cc2)C(C)(C)C1=O (stereo not drawn)	-6.1	0.0	5.3	1.1	.	.
CC(C)(C)c1ccc(-c2n[nH]c(=S)n2-c2ccccc2)cc1	0.5	-0.1	13.2	5.1*!	-1.2	-13.0
Cc1ccccc1C(=O)On1c(-c2ccc(Cl)c([N+](=O)[O-])c2)nc2ccccc2c1=O	11.6	-0.2	4.2	5.8*	0.4	9.3
COc1ccc(-c2noc(CC(=O)Nc3cccc(Cl)c3)n2)cc1	8.7	0.0	-3.6	-1.3	.	.
COc1ccccc1C(=O)N/N=C(\C)CC(=O)Nc1ccccc1Br	-41.2	0.0	-0.6	7.6*	-0.1	8.9
CC(C)=C(NC(=O)c1ccccc1)C(=O)NC(C)C(=O)O (stereo not drawn)	6.1	0.0	-13.6	-0.6	.	.
N#CC1=C(N)N(c2cccc(C(F)(F)F)c2)C2=C(C(=O)CCC2)C1c1ccc2c(c1)OCO2 (stereo not drawn)	-5.2	0.0	11.2	5.0*	1.4	7.8
Cn1cc(-c2ncoc2-c2ccnc(Nc3ccc(N4CCOCC4)cc3)c2)cn1	30.2	-0.3	-7.1	-0.2	.	.
Cc1cc(=O)oc2c(C)c(OCC(=O)N(C)C)ccc12	-7.3	0.8	3.1	18.4*	0.1	-3.0
CNC(=O)CC1C(=O)N(c2cccc(C(F)(F)F)c2)C(=S)N1CCc1ccc(OC)c(OC)c1 (stereo not drawn)	-9.2	-0.1	0.8	8.6*	-0.4	9.2
CCCCN(CC)C(=O)c1c[nH]c2ccc(S(=O)(=O)N(C)c3ccc(Cl)cc3F)cc2c1=O	5.7	-0.1	-0.1	8.3*	-0.5	-10.7
CC(C)C(NC(=O)c1ccccc1F)C(=O)OCC(=O)c1ccc(F)cc1 (stereo not drawn)	-8.9	-0.1	2.5	9.3*	-0.5	0.0
Cc1cc(Br)ccc1NC(=O)NCc1noc2ccccc12	-3.7	-0.1	-0.1	6.1*	-1.0	5.6
COc1ccc2sc(N(Cc3cccnc3)C(=O)c3ccccc3[N+](=O)[O-])nc2c1	-0.8	-0.5	-2.8	8.6*	-1.0	-0.7
CCCC(=O)ON1C(=O)c2cccc3cccc(c23)C1=O	-3.3	0.1	19.5	5.5*	0.3	13.8
CCc1n[nH]c(=S)n1/N=C/c1ccc(F)cc1	-9.3	0.2	4.4	-0.5	.	.
COc1cccc(-c2cn3nc(C)c(C)nc3n2)c1	-2.3	0.1	6.9	-7.4	.	.
CCOC(=O)C1CCN(c2c(NCc3ccc(N(C)C)cc3)c(=O)c2=O)CC1	0.9	0.0	5.3	0.9	.	.
SMILES	TEAD-YAP inh	FBW7 activator	MITF primary	GPR151 ag	GPR151 confirm	GPR119 ag
COc1ccc(C(=O)Oc2ccc(C=C3C(=O)NC(=S)NC3=O)cc2)cc1	-2.4	0.0	11.9	0.2	.	.
COc1c(/C=N/NC(=O)c2ccccc2O)sc2ccccc12	-11.2	-0.2	-11.7	1.0	.	.
Cc1ccc(CN2CCC3(CC2)CC3C(=O)NCCCc2ccccc2)s1 (stereo not drawn)	12.4	-0.1	0.6	-1.3	.	.
COc1ccc(S(=O)(=O)N(CC(=O)O)c2cccc(Cl)c2)cc1	0.7	0.0	12.4	-0.6	.	.
COc1cccc(CNS(=O)(=O)c2ccc(-c3ncnc4[nH]ccc34)cc2F)c1	-15.1	0.1	27.8	5.0*	1.1	-6.6
Nc1ccc2nc(-c3ccc(N=Cc4cc([N+](=O)[O-])cc([N+](=O)[O-])c4O)cc3)[nH]c2c1	1.6	-0.1	1.5	7.0*	-0.1	3.2
Cc1ncn(-c2ccc(Nc3ncc(Cl)c(Nc4ccccc4-c4ncn(C)n4)n3)cc2)n1	1.4	0.0	-2.7	0.3	.	.
CNC(=O)OCc1ccc(-c2ccc(Cl)cc2)o1	-11.4	0.0	0.3	5.9*	0.4	7.3
Cc1c(Cl)cccc1NC(=O)CSc1ncnc2c1sc1ccccc12	15.8	-0.1	5.4	12.4*	-0.7	2.6
C=CCn1c(=O)c2c3c(sc2n2c(Nc4ccc(C(=O)OCC)cc4)nnc12)CCC3	11.2	0.6	8.6	-1.8	.	.
COC(=O)C1CCCCN1Cc1ccc2c(c1)CN(Cc1cnn(C)c1C)CCO2 (stereo not drawn)	3.2	0.1	-0.4	5.9*	0.8	0.5
CC(C)[C@H](NC(=O)c1ccc(F)cc1)C(=O)OCC(=O)Nc1ccc(C#N)cc1	-6.5	-0.1	2.1	7.4*	-0.5	-11.7
COc1ccc(S(=O)(=O)NCC(c2cccc3ccccc23)N(C)C)cc1 (stereo not drawn)	2.0	0.1	11.7	3.7	.	.
COc1ccc(NC(=O)CCCC(=O)OCC(F)(F)C(F)F)cc1	9.0	0.1	13.2	5.0*	0.1	6.0
CCOC(=O)C(C(=O)NCc1ccccc1)C1CCCCC1 (stereo not drawn)	-3.6	-0.1	-14.2	5.9*	-1.1	-0.6
COC(=O)c1ccc(NC(=O)/C(=C\c2ccc(OC)c(OC)c2)NC(=O)c2ccc(Cl)cc2)cc1	1.0	0.1	3.7	7.8*	0.1	2.7
CNC(=O)OCc1ccc(-c2ccc(C)cc2)o1	-26.1	-0.8	0.6	-0.5	.	.
CC1(C)C=C(c2ccc(O)cc2)CC(C)(C)N1	3.5	-0.1	9.2	5.6*	-0.5	-1.7
O=[N+]([O-])c1ccc(CN2CCN(Cc3cc(Br)ccc3O)CC2)cc1	31.1	-0.1	45.2	6.6*	0.4	16.2
COc1cc(NC(=O)c2ccc(-c3ccc(C(=O)N4CCN(C)CC4)cc3)s2)cc(OC)c1OC	6.3	0.4	11.6	2.8	.	.
Cc1cc2c(cc1S(=O)(=O)N(C)c1ccc(Br)cc1)OCC(=O)N2	2.1	0.2	13.7	10.2*	0.8	4.2
COc1cccc(/C=N\NC(=O)Cn2c(-c3nonc3N)nc3ccccc32)c1O	28.5	0.4	12.1	-0.9	.	.
CCCNc1nc(-c2c(C)noc2C)nc2c1ncn2C1CCCCC1	-45.8	-0.1	-1.0	5.5*	0.2	-4.4
